KB-3-1 tox = KB-3-1 parental cell cytotoxicity | KB-3-1 viability, CellTiter-Glo ATP luminescence, 72 h | Potency, µM (titrated, usually from 46.1 µM), usual class: cytotoxic | 400,000 compounds, 1.4% hits | AID 1347075; further: nearly all actives have a fitted effect of over 60% in size
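Multi-concentration cytotoxicity screen in KB-3-1 cells grown in DMEM lacking phenol red with 10% FBS. After 72 h at 37 °C with compound, ATP-dependent luminescence was recorded.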
TDP1 cell CPT = DT40-hTDP1 cell growth loss with CPT; chicken DT40 Tdp1-/-;hTDP1 cells + 20 nM CPT, ATP luminescence, 48 h; Potency, µM (series often up to 46.2 µM), inactives show at the highest dose activity change, negative = growth inhibition, hits mostly inhibitors; 420,000 compounds, 12% hits; AID 686979; further: nearly all actives have a fitted effect of over 55% in size
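Chicken DT40 Tdp1-/- cells stably complemented with human TDP1 were seeded at 400 cells/well in medium containing 20 nM camptothecin, exposed to pin-transferred compounds, and grown at 37 °C for at least 48 hr. Viability was read as ATP luminescence.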
KB-V1 cytotox = KB-V1 MDR subline cytotoxicity; KB-V1 MDR cells viability, CellTiter-Glo, 72 h; Potency, µM (doses to about 46.1 µM), actives largely listed as cytotoxic; 400,000 compounds, 3.4% hits; further: nearly all actives have a fitted effect of over 60% in size
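Cells of the MDR subline KB-V1 are plated, dosed with compound at multiple concentrations, and incubated 72 h at 37 degrees C; CellTiter-Glo is then added and luminescence read after 10 min.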
HT1080 IDH1KD tx = kills HT-1080 cells with IDH1 knockdown; HT-1080 IDH1 knockdown viability, ATP luminescence, 48 h; Potency, µM (series often up to 46.1 µM), without a hit: at the top dose activity, negative = toxicity, hits mostly cytotoxic; 360,000 compounds, 2% hits;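 further: 0% = DMSO wells and -100% = cell-free medium wells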
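Knockdown cells (IDH1KD HT-1080) received compounds 2 h after plating at 750 cells/well and were kept 48 h at 37 °C in 5% FBS RPMI. A CellTiter-Glo luminescence read gave % activity for curve fitting.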
HT1080NT lethal = kills 2HG-producing HT-1080-NT fibrosarcoma cells | HT-1080-NT fibrosarcoma viability, CellTiter-Glo ATP luminescence, 48 h | Potency, µM (top dose mostly 46.1 µM), without a hit: top-dose activity, negative = less viability, most hits filed as cytotoxic | 360,000 compounds, 1.6% hits | AID 686970;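 further: NT is the 2HG producing partner of a matched IDH1 knockdown line; 0% = DMSO-treated cells and -100% = media-only wells without cells; nearly all actives have a fitted effect of over 55% in size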
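Read-out is CellTiter-Glo luminescence after 10 minutes at room temperature, following 48 hours' compound treatment of HT-1080-NT cells (750 cells/well, RPMI, 5% FBS, 37 degrees C).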
DT40 TDP1 no CPT = qHTS for Inhibitors of human tyrosyl-DNA phosphodiesterase 1 (TDP1): qHTS in cells in absence of CPT; 420,000 compounds, 15% hits; Potency, µM (top dose mostly 46.2 µM), without a hit: at the highest dose activity change, negative = growth inhibition, hits mostly inhibitors; DT40 Tdp1-/- hTDP1 cells, no CPT, ATP luminescence, 48 h; AID 686978, 2013; further: nearly all actives have a fitted effect of over 55% in size
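Stably hTDP1-transfected Tdp1-null chicken DT40 cells were treated with library compounds minus camptothecin and grown for at least 48 hr at 37 °C, after which cellular ATP was quantified by luminescence.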
Active calls of the source: *; i = inactive; ? = inconclusive; · = no result shown; [ ] = another dose, or the depositor's remark. An excerpt weighted towards active compounds, which were near 19% of everything screened. The call rests on the fitted dose curve; in most records, active means well fitted curve in the direction sought with a large enough effect; inconclusive means small, poorly fitted or top-dose-only effect, or another doubt; inactive means no such curve, though single readings can be large; an effect the other way counts as inactive or inconclusive. Unless noted, on the % scale 0 is the no-effect control and ±100 the full control effect; potency means the concentration at half of the fitted maximal effect.

SMILES | KB-3-1 tox | TDP1 cell CPT | KB-V1 cytotox | HT1080 IDH1KD tx | HT1080NT lethal | DT40 TDP1 no CPT
CCCCOCCCNc1ncnc2c1[nH]c1ccccc12 | 2.6µM* | 2.1µM* | 1.6µM* | 18µM* | 13µM* | 2.3µM*
CC(Sc1nnc(-c2cccnc2)n1N)C(=O)NCCC1=CCCCC1 (centres undefined) | i | 1% | i | 5% | 1% | -2%
O=S(=O)(Nc1cccc(F)c1)c1ccc2[nH]c3c(c2c1)CCCCC3 | i | 21µM* | i | · | · | ?
CCC[C@H]1COCCS(=O)(=O)N1Cc1ccc(Br)cc1 | ? | ? | ? | · | · | 11µM*
CCOc1ccccc1/C=N\Nc1cnn(Cc2ccccc2)c(=O)c1Cl | i | 23µM* | i | -24% | -5% | ?
CCc1c(C)nc(Nc2nc(C)c3cc(OC)ccc3n2)[nH]c1=O | i | ? | ? | 7% | 15% | 21µM*
O=[N+]([O-])c1ccc(Sc2cccc[n+]2[O-])c2nonc12 | ? | 0.0058µM* | ? | 0.58µM* | 0.15µM* | 0.021µM*
COc1ccc(CNC(=O)C(C)N(C)Cc2cccc(F)c2)cc1 (centres undefined) | i | ? | i | -1% | -2% | -26%
COc1ccc(CN(C)S(=O)(=O)c2nnc(NC(=O)c3ccccc3OC)s2)cc1OC | i | ? | i | -7% | -7% | ?
C=CCOc1ccc(CN(C)CC(=O)Nc2ccccc2[N+](=O)[O-])cc1 | i | ? | ? | -20% | -23% | 21µM*
COc1ccc(/C=N\NC(=O)c2ccccc2)cc1COc1ccccc1 | i | ? | i | ? | 1% | ?
Cc1c(C(=O)Nc2nonc2-c2ccc(F)cc2)oc2ccc(F)cc12 | 18µM* | ? | ? | 21µM* | ? | ?
NCCCC[C@H](NC(=O)[C@@H]1CCCN1C(=O)[C@@H]1CSSC[C@H](N)C(=O)N[C@@H](Cc2ccc(O)cc2)C(=O)N[C@@H](Cc2ccccc2)C(=O)N[C@@H](CCC(N)=O)C(=O)N[C@@H](CC(N)=O)C(=O)N1)C(=O)NCC(N)=O | · | -21% | · | · | · | 3%
Cc1ccc(NC(=O)CCNS(=O)(=O)c2ccc3c(c2)CCC(=O)N3)cc1C | i | 6% | i | 15% | 11% | 18%
CC1(C)CC2CC(C)(CN2S(=O)(=O)c2ccc(C(=O)Nc3cccc(S(=O)(=O)N4CCOCC4)c3)cc2)C1 (centres undefined) | i | 4.1µM* | ? | ? | -20% | 5.8µM*
CN(c1ccccc1)c1cc(Br)nc(Br)c1 | ? | 6% | 21µM* | -20% | -26% | ?
O=C1C(=Cc2cn(-c3ccccc3)nc2-c2ccc(OCc3ccccc3)cc2)SC(=S)N1CCS(=O)(=O)O | i | 29µM* | i | -25% | -17% | ?
c1ccc2sc(SCSc3nc4ccccc4s3)nc2c1 | i | ? | i | -23% | -1% | ?
Cn1c(SCC(=O)NCC2COc3ccccc3O2)nnc1C(F)(F)F (centres undefined) | · | 0% | · | 0% | 0% | -4%
CCc1ccc(NC(=O)Cn2c(=O)n(-c3ccccc3C)c(=O)c3c2c2cc(OC)ccc2n3C)cc1 | i | ? | i | · | · | -27%
COC(=O)C=C1CCC2C3CCC4=CC(=O)CCC4(C)C3C(=O)CC12C (centres undefined) | i | -28% | i | 7% | 17% | ?
COc1ccc(C(O)c2nc(-c3cccc(F)c3)cs2)cc1 (centres undefined) | i | 16µM* | i | -13% | -24% | ?
COC(=O)[C@]12CCCCC=C1N(Cc1ccco1)C(=O)[C@H](CC(=O)NCCc1ccccc1OC)C2 | i | ? | i | 0% | -1% | ?
CC1(C(=O)NS(=O)(=O)c2ccc(C#N)cc2)CCN1C(=O)Cc1cccc2ccccc12 (centres undefined) | i | -14% | i | 8% | ? | -1%
Cc1cc(Cl)c(OCCOCCN2CCNCC2)c(Cl)c1 | i | ? | i | -11% | -3% | 12µM*
SMILES | KB-3-1 tox | TDP1 cell CPT | KB-V1 cytotox | HT1080 IDH1KD tx | HT1080NT lethal | DT40 TDP1 no CPT
CCCCCCCCCCCCCCCC(=O)N[C@@H](COP(=O)(O)O)C(=O)O | · | -7%[4.12 µM] | · | · | · | -5%[4.12 µM]
CCOCCCNc1ncnc2c1[nH]c1ccccc12 | ? | 10µM* | ? | -16% | -6% | 16µM*
Cc1ccc(-c2cc(C(=O)N/N=C/c3ccco3)n[nH]2)s1 | i | -26% | ? | -1% | 9% | ?
CC1CCCN(C(=O)COC(=O)c2ccc[nH]c2=O)C1 (centres undefined) | i | 4% | i | -2% | -2% | -10%
CCCN1CCCc2cc(CN(CCCN3CCOCC3)C(=O)Nc3ccc(CC)cc3)ccc21 | i | 23µM* | i | · | · | 21µM*
c1ncc(-c2ccoc2)c(NC2CC2)n1 | · | -27% | · | · | · | -9%
CC1(C)CC2CC(C)(CN2C(=S)NC(=O)c2ccccc2Cl)C1 (centres undefined) | i | ? | ? | -14% | -3% | 18µM*
O=C(Nc1cccc(-c2cnc3ccccc3n2)c1)c1ccncc1 | i | ? | i | ? | -2% | 5.8µM*
COCOCCn1cc(CN2CCS(=O)(=O)N(Cc3ccc(-c4ccc(OC)cc4)cc3)C(C)C2=O)nn1 (centres undefined) | i | 21µM* | i | 1% | 0% | 12µM*
Fc1ccc(NC(=S)NC2CCCCC2)c(F)c1F | i | 21µM* | ? | -15% | ? | 21µM*
CC(=O)c1ccc(OC2(C)CCN(Cc3cc4ccccc4[nH]3)C2)cc1 (centres undefined) | i | 4.1µM* | i | -8% | -24% | 8.2µM*
CCCc1cc(C(=O)OCC(=O)NCCc2ccccc2)sc1C | i | -8% | i | 11% | 12% | -17%
CCn1c(COc2cccc(C)c2)nnc1SCC(=O)Nc1cccc(C(=O)OC)c1 | i | ? | i | -7% | -9% | ?
CCCN1C(=O)S/C(=C/c2ccc(N3CCOCC3)o2)C1=O | i | 26µM* | ? | -22% | 5% | 16µM*
Cc1ccc(-c2[nH]c(-c3ccc(C(=O)O)cc3)nc2-c2ccccc2)cc1 | i | -11% | i | 5% | -3% | -18%
CCC(Oc1ccccc1)C(=O)Nc1cc(-c2ccccc2OC)nn1-c1ccccc1 (centres undefined) | i | ? | i | · | · | 23µM*
CCc1nc2nc(C)cc(Nc3ccc(Br)cc3F)n2n1 | i | 16µM* | i | · | · | ?
O=C(COC(=O)/C=C/c1cccc(Br)c1)Nc1cccc(S(=O)(=O)NC2=NCCC2)c1 | i | -14% | i | 0% | -3% | 4.1µM*

Compound activity as filed in PubChem.
